E coli Lon inh: E. coli protease La inhibition | P0A9M0 | purified E. coli Lon protease, fluorescence polarization | inhibition, % at 7.94 µM | 0.42% of 360,000 active | AID 602123; in the data active = inhibition above about 13%, passing the limit was not always enough
EBV gp42 inh: inhibitors of Epstein-Barr virus glycoprotein 42 | Fluorescence polarization binding assay, mP read-out | Q1HVG2 | 0.42% of 220,000 active | inhibition, % (tested at 21.74 µM); in the data active = inhibition above about 50%
MEX-5 binding: C. elegans MEX-5 TCR-2 RNA binding activity; Q9XUB2; MEX-5/FITC-TCR2 RNA binding, fluorescence polarization; stronger effect = lower value; activity score (negative = inhibition of binding), % at 10 µM; 0.38% of 300,000 active;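 active = inhibition past about -25% in most replicates, and total fluorescence under double the plate's negative control median, limit read from the data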
GLD-1 RNA inh: GLD-1-TGE RNA interaction inhibition (C. elegans). inhibition, % at 5.96 µM. 0.44% of 320,000 active. Q17339. purified GLD-1 + fluorescein TGE RNA, fluorescence polarization;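 active = percent inhibition above a per-plate cutoff, the plate mean of test compounds plus 3 SD, cut at about 30% in these data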
Target sequence (Q17339 whole entry, looked up): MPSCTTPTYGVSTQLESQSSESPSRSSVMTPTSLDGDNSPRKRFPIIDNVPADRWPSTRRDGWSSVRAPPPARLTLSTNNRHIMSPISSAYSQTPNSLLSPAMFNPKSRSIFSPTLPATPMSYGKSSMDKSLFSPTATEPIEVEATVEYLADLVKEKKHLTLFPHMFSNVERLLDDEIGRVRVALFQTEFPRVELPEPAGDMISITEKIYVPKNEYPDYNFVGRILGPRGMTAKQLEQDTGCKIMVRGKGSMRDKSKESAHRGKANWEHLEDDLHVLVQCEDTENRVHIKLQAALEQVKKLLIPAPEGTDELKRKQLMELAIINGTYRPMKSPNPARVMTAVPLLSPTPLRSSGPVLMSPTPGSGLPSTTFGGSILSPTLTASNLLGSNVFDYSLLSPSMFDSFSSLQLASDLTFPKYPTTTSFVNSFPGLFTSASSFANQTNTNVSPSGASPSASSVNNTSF
BCLXL inh: Bcl-xL (human) inhibition. Q07817. GST-Bcl-xL / FITC-Bim BH3 peptide fluorescence polarization. inhibition, % at 10.9 µM. 0.7% of 320,000 active. AID 2129;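 active = inhibition above the mean of all tested compounds plus 3 SD, cutoff set per campaign, cut at about 30% in these data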;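 also: inhibitors lower millipolarization by displacing the labeled peptide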
GLD-1 TGE cf: GLD-1 TGE RNA interaction inhibition, confirmation. GLD-1/FL-TGE RNA fluorescence polarization, biochemical. shares compounds with GLD-1 RNA inh. 10% of 550 active. inhibition, % at 5.96 µM;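 active = average inhibition across triplicates above the hit cutoff set in the primary screen, cut at about 32% in these data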
eLon confirm: E. coli Lon inhibition confirmation; 31% of 1,400 active; shares compounds with E coli Lon inh; inhibition, % at 7.94 µM; purified E. coli Lon, fluorescence polarization; in the data active = inhibition above about 16%
A number is an active result; - = inactive; . = no result shown. Compounds with a hit are over-represented: about 1.3% of the library has one in this group of screens.

SMILES	E coli Lon inh	EBV gp42 inh	MEX-5 binding	GLD-1 RNA inh	BCLXL inh	GLD-1 TGE cf	others
N#CC1=C(S)N(c2ccc(F)cc2)C2(CCCCC2)NC1=O	-	-	-	-	-	.
Nc1cccc2c1C(=O)N(CC(=O)NC13CC4CC(CC(C4)C1)C3)C2=O	-	63.7	-	37.4	32.3	-
CCOC(=O)CC(=O)CSc1nc2ccc(OC)cc2cc1C	-	-	-	34.4	36.3	-
COc1ccccc1-c1cnn2c(NC3CCCC3)cc(C)nc12	-	.	-	66.1	-	-
O=c1[nH]c2cc3ccccc3cc2nc1C(F)(F)F	25.7	-	-	57.9	-	59.6	eLon confirm=37.4
COc1ccccc1C1C=C(c2ccc(Cl)cc2)Nc2nc(N3C(=O)CCC3=O)nn21 (stereo unspecified)	-	-	.	-	-	.
COc1cc(O)c2c(c1)OC(C)(C)CC2=O	-	-	-	-	-	.
Cc1ccc(C)c(S(=O)(=O)NCC(=O)Nc2sc3c(c2C(N)=O)CCC(C)C3)c1 (stereo unspecified)	-	-	-	-	-	.
O=C(C1CCC(=O)N(C2CCCCCC2)C1)N1CCN(c2ccccc2Cl)CC1 (stereo unspecified)	-	.	-	30.8	89.3	-
Cc1ccc(CS(=O)(=O)Cc2ccc(C(=O)NC3CC3)o2)cc1	-	.	-	33.0	-	-
CC1(C)CC(=O)C2=C(C1)Nc1ccccc1NC2c1ccc(F)cc1 (stereo unspecified)	-	.	-	34.8	46.1	-
CCOC(=O)c1ccc(NC(=O)[C@@H](NC(N)=O)C(C)C)cc1	-	-	-	97.8	110.1	-
O=C(Nc1ccc2nc(-c3ccco3)c(-c3ccco3)nc2c1)N1CCN(c2ccccn2)CC1	-	-	-30.2	33.9	50.8	-
C[C@H](NC(=O)c1ccco1)C(=O)Nc1ccc(C#N)cc1	-	.	-	-	-	.
CCN1C/C(=C/c2cccs2)c2nc3ccccc3c(C(=O)O)c2C1	-	-	-27.0	35.2	32.5	34.4
C=CCN1C=C(C(C)=O)C(=O)CC1	-	.	.	.	.	.
CCC1CCc2sc(C(=O)NCC(c3ccc(OC)cc3)N3CCCC3)cc2C1 (stereo unspecified)	-	.	-	48.7	-	-
N#Cc1c(-c2ccccc2Cl)cc(-c2ccccc2)[nH]c1=S	.	-	-	-	-	.
CC1CC(=O)N(CC(=O)Nc2ccccc2F)c2ccccc2S1(=O)=O (stereo unspecified)	-	.	-	-	-	.
C=CCc1cccc2cc(C(=O)Nc3ccc(F)cc3)c(=O)oc12	-	-	-	-	-	.
Nc1c(C(=O)OCC(=O)Nc2ccccc2Br)[nH]c(=O)[nH]c1=O	-	.	.	39.3	.	-
CCCn1c(C)nc2c(c1=O)c1nc3ccccc3nc1n2-c1ccccc1	-	.	.	.	.	.
CCN(c1ccccc1)S(=O)(=O)c1nnc(NC(=O)c2ccccc2OC)s1	-	.	-	-	-	.
Cc1ccc(S(=O)(=O)N[C@H](C(=O)Oc2ccc3c(C(F)(F)F)cc(=O)oc3c2)c2ccccc2)cc1	19.8	-	-	50.4	45.3	44.3
N#CC1=C(N)C(C#N)(C#N)C(c2ccncc2)C2CN(C(=O)OCc3ccccc3)CC=C12 (stereo unspecified)	-	-	-	-	-	.
SMILES	E coli Lon inh	EBV gp42 inh	MEX-5 binding	GLD-1 RNA inh	BCLXL inh	GLD-1 TGE cf	others
Cc1cc(C)nc(SCc2ccc(C(=O)N/N=C3\CCCC(=O)C3)cc2)n1	22.6	-	-	43.2	-	-	eLon confirm=-
O=c1oc2ccc3ccccc3c2cc1-c1nnc(-c2ccccc2)o1	-	-	-	-	-	.
COc1cc(O)cc2cc3c(c(O)c12)C(=O)CC(C)(O)O3 (stereo unspecified)	18.4	-	.	34.2	37.5	48.6	eLon confirm=24.0
Cn1nc(-c2ccccc2)cc1NS(=O)(=O)c1ccc(C#N)cc1	-	-	-	60.8	99.7	-
N=C1C(c2nc3ccccc3[nH]2)=C(O)CN1c1ccccc1	-	-	-	-	-	.
Cc1ccc(C2Nc3ccccc3NC3=C2C(=O)CC(C)(C)C3)c(O)c1 (stereo unspecified)	-	.	-	51.1	47.1	-
Cc1ccc(C2(c3ccc(C)cc3)CC2C(=O)Nc2ccc([N+](=O)[O-])cc2O)cc1 (stereo unspecified)	-	-	-	-	-	.
O=C1c2cccc3cc([N+](=O)[O-])cc(c23)C(=O)N1/N=C/c1ccc(O)cc1O	16.6	95.7	-	59.5	56.3	-	eLon confirm=19.8
CCOC(=O)CSc1nnc(CSc2nc(C)cc(C)n2)n1Cc1ccco1	-	-	-	35.6	-	-
Cc1nc2cc(NC(=O)N3CCN(c4ccccn4)CC3)ccc2o1	-	-	-	-	-	.
CCCCn1c2nc3ccccc3nc2c2c(=O)n(CCC)cnc21	-	-	-	-	-	.
CC1CCN(C(=O)CSc2nnc(CNC(=O)c3ccc(S(=O)(=O)N(C)C)cc3)o2)CC1	-	.	-	-	-	.
[O-][n+]1ccccc1/C=C/c1ccccc1	-	.	-	-	-	.
CSCCC(NC(=O)c1ccco1)c1nc2ccccc2[nH]1 (stereo unspecified)	-	.	-	-	-	.
COc1ccccc1C(=O)Nc1ccc(-c2nnn(CC(=O)N3CCN(C(=O)c4ccco4)CC3)n2)cc1	-	-	-	51.4	-	-
Cc1ccc2c3c(cccc13)-c1ccccc1C2=O	39.5	62.0	-	43.1	36.5	39.4	eLon confirm=20.4
CCOC(=O)c1sc(=S)n(-c2ccc3c(c2)OCO3)c1N	-	-	-	49.4	106.3	-
COC(=O)c1sc2cc(=O)n(-c3cccc(C(F)(F)F)c3)nc2c1O	-	-	-	-	-	.
N#Cc1c(SCC(=O)N2CCOCC2)nsc1SCC(=O)N1CCOCC1	-	-	-	50.0	65.5	-
Cc1ccc(OCC(=O)c2ccc(Cl)s2)c([N+](=O)[O-])n1	-	-	-	30.7	-	-
C=CCN1C(=O)c2ccc(C(=O)N(CCOC)c3c(N)n(CCCC)c(=O)[nH]c3=O)cc2C1=O	-	.	-	-	-	.
CCc1n[nH]c(=S)n1/N=C/c1cc(Br)c(O)c(OC)c1	-	-	-	56.0	-	-
CCCCn1c(=O)[nH]c2nc3cc(NC(C)=O)ccc3nc2c1=O	34.5	78.5	-	53.5	61.0	102.5	eLon confirm=33.2
NS(=O)(=O)c1ccc(NCCCn2ccnc2)c([N+](=O)[O-])c1	-	.	-	-	-	.
COc1ccc(CN2C[C@@H](CO)O[C@@H](n3cnc4c(N5CCOCC5)ncnc43)C2)cc1	-	.	.	.	.	.
Nc1n[nH]c2cc(=O)n(-c3cccc(C(F)(F)F)c3)nc12	-	-	-	39.2	43.2	-
CCOC(=O)[C@H]1[C@H]2COc3ccc(OC)cc3[C@@H]2N2C(=O)CN(Cc3ccc(Cl)cc3)C(=O)[C@@]12C	-	.	.	37.7	-	-

Screening results from PubChem.
